A selection: hits, their analogues and other compounds. The true share with any hit is near 1.3%.
gsp ag: activates gsp, the McCune-Albright syndrome mutation; gsp mutant cells, cAMP HTRF, 30 min; Potency, µM (series often up to 76.9 µM), for inactives: at the top dose activation (cAMP increase), hits mostly activators; 0.13% of 340,000 active; AID 624287; active = well fitted activation curve with a large enough effect; inconclusive = small, poorly fitted or top-dose-only effect, or another doubt; inactive = no such curve, though single readings can be large or run the other way; cell line not stated here;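 also: phosphodiesterase inhibitor Ro 20-1724 added with compounds to block cAMP breakdown; potency is read from the fitted curve at half-maximal effect; nearly all actives have a fitted effect of over 60% in size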
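Cells in DMEM/10% FBS with G418 were pretreated with compounds in DMSO plus […] (300 uM stock) for 30 min at 37C. cAMP was measured by HTRF (cAMP-d2 plus anti-cAMP antibody-K) after 30 min at room temperature.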
RXFP1 ag: activates the human relaxin receptor RXFP1. 0.3% of 370,000 active. HEK293T-RXFP1 cAMP TR-FRET, 30 min; response scale: percent of porcine relaxin response, buffer zero. Potency, µM (top dose mostly 57.5 µM), inactives show at the highest dose activation, actives largely listed as activators; active = well fitted activation curve with a large enough effect; inconclusive = small, poorly fitted or top-dose-only effect; also: potency is read from the fitted curve at half-maximal effect; % is scaled to controls: 0 for no effect and ±100 for the full control effect; nearly all actives have a fitted effect of over 60% in size
Target sequence (Q9HBX9 whole entry, looked up): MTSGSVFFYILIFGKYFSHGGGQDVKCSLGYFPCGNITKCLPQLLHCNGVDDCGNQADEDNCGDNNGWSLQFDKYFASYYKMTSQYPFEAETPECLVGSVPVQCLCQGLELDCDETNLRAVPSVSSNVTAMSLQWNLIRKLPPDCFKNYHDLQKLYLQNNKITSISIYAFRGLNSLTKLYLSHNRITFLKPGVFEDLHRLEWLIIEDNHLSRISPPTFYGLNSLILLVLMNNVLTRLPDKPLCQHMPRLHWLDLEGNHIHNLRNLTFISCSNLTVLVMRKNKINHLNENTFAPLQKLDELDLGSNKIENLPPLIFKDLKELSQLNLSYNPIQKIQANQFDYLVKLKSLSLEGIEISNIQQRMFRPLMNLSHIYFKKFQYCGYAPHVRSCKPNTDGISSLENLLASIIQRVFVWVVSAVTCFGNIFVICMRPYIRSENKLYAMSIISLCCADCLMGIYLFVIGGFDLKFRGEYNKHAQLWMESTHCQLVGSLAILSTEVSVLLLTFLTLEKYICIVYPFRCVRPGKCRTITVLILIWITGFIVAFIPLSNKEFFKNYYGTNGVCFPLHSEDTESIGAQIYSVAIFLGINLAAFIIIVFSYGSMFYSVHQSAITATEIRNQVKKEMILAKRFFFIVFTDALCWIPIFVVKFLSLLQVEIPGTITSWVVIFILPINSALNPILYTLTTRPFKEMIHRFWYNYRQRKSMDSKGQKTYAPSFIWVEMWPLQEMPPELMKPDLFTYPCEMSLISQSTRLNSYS
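HEK293T cells stably expressing RXFP1 were pretreated with the PDE4 inhibitor Ro 20174, exposed to compounds for 30 min at 37C, lysed, and cAMP was read by TR-FRET. Data normalized to buffer (basal) and 29 nM porcine relaxin (100%).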
Akt phos inh: Akt phosphorylation inhibition; Neuro2A IGF-stimulated pAkt S473 HTRF, 20 min; hits give low values; activity change, % for hits at 50 µM; 0.32% of 360,000 active; in the data active = activity change below about -80%; inconclusive = mostly about -51% to -80%; also: % is scaled to controls: 0 for no effect and ±100 for the full control effect
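Neuro2A cells in DMEM with 0.5% FBS, overnight at 37 deg C, given compound at single 50 µM final, then IGF (6 nM final) for 20 min at 37 deg C. Lysed; phospho-Akt Ser473 by HTRF after 24 h, 665/615 ratio.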
TSHR antag: blocks TSH signaling through the human TSH receptor | P16473 | 0.2% of 330,000 active | TSHR-expressing cells, TSH-stimulated cAMP HTRF, 2 h; hits give low values | activity change, negative = inhibition, % at 11.5 µM;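 active = activity change below a set negative limit, meaning inhibition stronger than a set level, cut at about -70% in these data; inconclusive = activity change between two set negative limits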; also: % is scaled to controls: 0 for no effect and ±100 for the full control effect
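Freshly harvested TSHR cells receive pin-tooled compound, then EC80 TSH at 4nM final. After 2 hours at 37 deg C, antibody in lysis buffer and cAMP-d2 are added; 30 minutes at ambient temperature precede the HTRF read.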
gsp antag: antagonizes gsp, the McCune-Albright syndrome mutation. Potency, µM (series often up to 76.9 µM), without a hit: at the highest dose activity change, negative = inhibition, most hits filed as inhibitors. 0.4% of 340,000 active. AID 624288. gsp-mutant cells, cAMP HTRF, 30 min; calls by dose curve; cell line not stated here;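 also: intracellular cAMP measured with PDE inhibitor Ro 20-1724 present during compound exposure; potency is read from the fitted curve at half-maximal effect; % is scaled to controls: 0 for no effect and ±100 for the full control effect; nearly all actives have a fitted effect of over 65% in size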
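Measurement of cellular cAMP by homogeneous time-resolved fluorescence following a 30 min compound exposure at 37C. The PDE inhibitor […] was present throughout; the assay buffer was DPBS with 0.05% BSA and 0.005% Tween 20.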
RXFP1 antagonist: blocks the human relaxin receptor RXFP1 | HEK293-RXFP1, relaxin-stimulated cAMP HTRF, 30 min; hits give low values | activity change, negative = inhibition, % at 57.5 µM | Q9HBX9 | AID 1259400 | 0.59% of 350,000 active;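 active = activity change of -60% or lower, but not beyond a set lower limit; inconclusive = change between -60% and -40%, or beyond the set limit; inactive = change above -40%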; also: % is scaled to controls: 0 for no effect and ±100 for the full control effect
* hit, by the source's call; i = inactive; ? = inconclusive; · = not tested or not shown; ! = a repeat was not active; [ ] = dose if it differs, or a comment.

SMILES	gsp ag	RXFP1 ag	Akt phos inh	TSHR antag	gsp antag	RXFP1 antagonist
O=C(CCN1C(=O)/C(=C\c2ccccc2)SC1=S)NNC(=O)c1ccncc1	-8%	-3%	i	0	-16%	-10
CCc1ccc(C(C(=O)NCc2ccccc2)N(C(=O)c2csnn2)C2CC2)cc1 (stereo unspecified)	-13%	4%	i	20	4%	-24
O=C(CSc1nc2c([nH]c3ccccc32)c(=O)n1-c1ccc(Cl)cc1)c1ccccc1	·	1%	·	·	·	·
Cc1cc(NC(=O)C(C)SCC(=O)Nc2cc(C(F)(F)F)ccc2N2CCOCC2)no1 (stereo unspecified)	2%[15.4 µM]	0%	i	-2	3%	-72*
CCOC(=O)c1c(C)sc(-c2c(-c3ccc4c(c3)OCCO4)[nH]c3c2c(=O)n(C)c(=O)n3C)c1O	·	3%	·	·	·	-27
Cc1cc(C)nc(N/C(=N\S(=O)(=O)Cc2ccccc2)Nc2cccc(Cl)c2C)n1	-29%	1%	-118%*	2	1%	-4
C=CCOc1c(Cl)cc(CNc2ccc(N(C)C)cc2)cc1OC	14%	-14%	i	-108*	?	-103*
Cc1c(NC(=O)c2ccc(F)c(S(=O)(=O)N3CCOCC3)c2)c(=O)n(-c2ccccc2)n1C	9%	3%	-106%*	7	12%	-4
O=C(NCCCN1CCN(c2ccccc2F)CC1)c1cc2c(s1)-c1ccccc1OC2	·	8%	·	·	·	-28
COc1cccc(CNC(=O)CN2C(=O)CSc3ccc(S(=O)(=O)N4CCOCC4)cc32)c1	?	-1%	i	-140*	6%	17
Cc1ccc(C)c(NS(=O)(=O)c2ccc3c(c2)CCCN3C(=O)C2CCC2)c1	·	0%	·	·	·	-63*
O=C(c1ccc2c(c1)OCO2)N1CCC2(CC1)Oc1ccc(F)cc1C(=O)C21CC(c2cccnc2)=NO1 (stereo unspecified)	·	0%	i	-6	35µM*	·
O=c1c2ccccc2nc(COc2ccccc2)n1/N=C/c1ccc(O)cc1O	12%	5%	i	-9	?	-71*
Cc1ccc(-n2nc3c(=O)n(C(C)C(=O)NC4CC4)nc(C)c3c2C)cc1 (stereo unspecified)	-45%	-1%	i	-114*	1%	-2
O=[N+]([O-])c1ccc(Sc2cccc[n+]2[O-])c2nonc12	11%[15.4 µM]	4%	i	-91*	35µM*	?
Cc1ccc(C(=O)NCCOC23CC4CC(CC(C4)C2)C3)cc1	-19%	0%	i	-3	-3%	-28
CCC(C(=O)Nc1ccc(C)c(C)c1)n1c(=O)c(C(F)(F)F)nc2ccccc21 (stereo unspecified)	·	5%	·	·	·	·
CCOC(=O)c1ccc(NC(=O)c2c(NCc3cc(OC)ccc3OC)sc3c2CCC3)cc1	·	3%	·	·	·	?
O=C(NCc1ccccc1F)c1cc2ccccn2n1	·	0%	·	·	·	-9
CC1CCCN(C(=O)c2ccc3c(=O)n(C4CCCC4)c(=S)[nH]c3c2)C1 (stereo unspecified)	?	1%	i	-7	?	-29
COc1ccc(-n2cnnc2SCC(=O)N2CCN(c3ccccc3)CC2)cc1	22%	1%	-108%*	27	-3%	-26
CCN(CC)S(=O)(=O)c1ccc(N2CCCC2)c(NS(=O)(=O)c2ccccc2)c1	5%	-1%	i	36	1%	·
O=C(CNC1C(=O)Nc2ccccc21)Sc1ccccc1 (stereo unspecified)	-41%	-1%	-111%*	17	4%	-3
CCc1cccc2c(CCO)c[nH]c12	·	·	·	·	·	-9
Cc1ccc(CC#N)c(-c2c(CC#N)ccc(C)c2C)c1C	?	·	i	·	·	-13
SMILES	gsp ag	RXFP1 ag	Akt phos inh	TSHR antag	gsp antag	RXFP1 antagonist
COc1ccc(-c2csc(N3CCN(C(=O)c4ccco4)CC3)n2)cc1	-97%	1%	i	-18	50µM*	-6
CCOc1ccc(CC(=O)Nc2c(C(=O)c3ccccc3)oc3ccc(OC)cc23)cc1OCC	·	-1%	·	·	·	·
COC(=O)c1sccc1S(=O)(=O)N1CCN(c2ccc(C)cc2C)CC1	·	-1%	·	·	·	·
Cc1cccc(C)c1NC(=O)Cn1c(=O)n(Cc2ccc3c(c2)OCO3)c(=O)c2oc3ccccc3c21	·	4%	·	·	·	-6
Cc1ccc(S(=O)(=O)N2CCC(C(=O)OCC(=O)N(C)Cc3ccccc3)CC2)cc1C	-24%[15.4 µM]	0%	i	-9	-1%	-5
CCCn1c(=O)c2ccccc2n2c(Sc3nnnn3-c3ccccc3)nnc12	-31%	-1%	i	-7	?	-4
Cn1c(SCC(=O)Nc2nc3ccccc3s2)nnc1-c1ccccc1	-46%	0%	i	-9	5%	3
COc1cc(CN2CC(=O)N(c3ccccc3Cl)C2=S)cc(OC)c1OC	-16%	0%	i	-11	35µM*	-14
COC(=O)[C@@]1(Cc2ccc(F)cc2)[C@H]2c3cc(C(=O)N(C)C)n(CCCNc4ncc(C(F)(F)F)cc4Cl)c3C[C@H]2CN1C(=O)c1ccccc1	·	·	i	·	·	·
COc1ccc(-n2c(=S)[nH]c3cc(C(=O)Nc4ccccc4OC)ccc3c2=O)c(OC)c1	4%[15.4 µM]	-1%	i	?	28µM*	-19
N#CC(C#N)=C1C=CC=CN1/C(=C\c1ccccc1Cl)C(=O)c1ccccc1	4%	-1%	i	19	10%	-82*
Cc1c(CNC2CCCCC2)c(C(=O)O)c(C)n1Cc1ccccc1F	·	0%	·	·	·	-4
C[C@]12CCC(=O)C=C1CC[C@H]1[C@@H]3CC[C@](O)(C(=O)CO)[C@@]3(C)C[C@H](O)[C@@]12F	·	·	·	·	·	-10
Cc1cn(S(=O)(=O)c2ccc(Br)c3ccccc23)cn1	·	22µM*	·	37	·	·
O=C1N=c2ccccc2=C1c1sc(=S)n(-c2ccc(O)cc2)c1O	-2%[15.4 µM]	-1%	i	-5	3%	-9
CCOC(=O)c1cn(-c2ccccc2)nc1-c1cccnc1	15%	3%	i	27	-10%	-13
Cc1ccccc1OCCC(=O)OCC(=O)NCCNC(=O)COC(=O)CCOc1ccccc1C	5%[15.4 µM]	-1%	i	44	-1%	-73*
COc1cc(OC)cc(C2=NC3(CCC(C)CC3)NC2=S)c1 (stereo unspecified)	-17%[15.4 µM]	1%	i	4	-11%	-108*
CCOC(=O)C(C)Sc1nc2c(c(=O)[nH]c(=O)n2C)n1CCc1ccccc1 (stereo unspecified)	-33%	0%	-103%*	-8	2%[15.4 µM]	-2
Cn1c(=O)cc(SCC(=O)N2CCCC2)c2ccc(Cl)cc21	11µM*	7%	i	5	-19%	28
